High-throughput results deposited in PubChem BioAssay by National Center for Advancing Translational Sciences (NCATS).
Most compounds without a hit are left out; they make up all but 11% or so of the library.
G9a inh: blocks human histone lysine methyltransferase G9a | Q96KQ7 | G9a H3K9 monomethylation, AlphaScreen, 2 h | Potency, µM (doses to about 102 µM), for the others: top-dose activity, negative = inhibition, hits mostly inhibitors | 350,000 compounds, 8.8% hits; also: % is scaled to controls: 0 for no effect and ±100 for the full control effect; nearly all actives have a fitted effect of over 75% in size
Target sequence (Q96KQ7 913-1193 limits assumed): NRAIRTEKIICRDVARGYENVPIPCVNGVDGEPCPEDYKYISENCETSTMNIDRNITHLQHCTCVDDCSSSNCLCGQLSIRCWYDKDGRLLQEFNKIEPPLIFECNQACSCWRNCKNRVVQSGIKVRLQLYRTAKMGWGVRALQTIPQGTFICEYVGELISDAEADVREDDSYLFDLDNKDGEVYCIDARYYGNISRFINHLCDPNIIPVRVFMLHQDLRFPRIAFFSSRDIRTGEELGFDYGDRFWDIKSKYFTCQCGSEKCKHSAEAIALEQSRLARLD
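Using a bead-based AlphaScreen, monomethylated H3K9 product from 2 h room-temperature reactions (G9a 20 nM, peptide 500 nM, SAM 20 uM) was detected with 0.5 ug/mL rabbit anti-H3K9me1 antibody.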
BAZ2B inh: blocks human BAZ2B. Q9UIF8. AlphaScreen BAZ2B-H3K14Ac peptide displacement. Potency, µM (top dose mostly 114 µM), for inactives: top-dose activity change, negative = inhibition, most hits filed as inhibitors. 360,000 compounds, 4.4% hits; also: % is scaled to controls: 0 for no effect and ±100 for the full control effect; nearly all actives have a fitted effect of over 60% in size
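BAZ2B 50 nM plus b-H3(5-23)K14Ac 50 nM, PBS pH 7.4/0.01% Tween-20, 30 min RT; compound added (max 110 uM), 30 min RT; streptavidin donor/Ni-chelate acceptor beads 10 ug/mL final, 20 min dark; AlphaScreen read.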
HP1b binding inh: inhibitors of HP1-beta chromodomain binding to methylated histone tails | AlphaScreen HP1-beta / biotin-H3K9me3 peptide binding | Potency, µM (doses to about 114 µM), inactives show at the top dose activity change, negative = inhibition, hits mostly inhibitors | P83916 | 390,000 compounds, 0.56% hits; also: nearly all actives have a fitted effect of over 70% in size
Target sequence (P83916 whole entry, looked up): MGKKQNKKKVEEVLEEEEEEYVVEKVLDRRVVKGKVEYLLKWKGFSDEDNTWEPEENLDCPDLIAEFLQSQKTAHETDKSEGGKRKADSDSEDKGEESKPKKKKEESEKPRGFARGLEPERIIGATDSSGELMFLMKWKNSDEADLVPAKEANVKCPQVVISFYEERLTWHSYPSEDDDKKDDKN
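Compound inhibition of the preformed complex between 50 nM HP1-beta and 50 nM biotinylated H3K9me3 peptide was read by AlphaScreen. Buffer was PBS pH 7.4 with 0.01% Tween-20. Incubations ran 30 min at room temperature, with 10 ug/mL donor/acceptor beads.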
JMJD2A Tudor inh: blocks the human JMJD2A Tudor domain. Potency, µM (highest dose often 114 µM), inactives show at the highest dose activity change, negative = inhibition, usual class: inhibitors. 390,000 compounds, 4.4% hits. AID 504339. AlphaScreen JMJD2A-Tudor / H3K4me3 peptide binding. O75164; also: % is scaled to controls: 0 for no effect and ±100 for the full control effect; nearly all actives have a fitted effect of over 50% in size
PLK1 PBD inh: inhibitors of human PLK1 polo-box domain binding; P53350; Plk1 PBD binding of FITC phosphopeptide, fluorescence polarization; Potency, µM, inactives show max response, negative = inhibition, usual class: inhibitors; 360,000 compounds, 2.8% hits; AID 720504; also: series mostly up to about 57 µM; % is scaled to controls: 0 for no effect and ±100 for the full control effect; nearly all actives have a fitted effect of over 65% in size
VDR inh: inhibitors of human vitamin D receptor; P11473; VDR-SRC2-3 peptide fluorescence polarization, 2 h; Potency, µM, for inactives: max response, negative = inhibition, usual class: inhibitors; 400,000 compounds, 0.93% hits; AID 504847; also: % is scaled to controls: 0 for no effect and ±100 for the full control effect
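Reagent solutions, kept cold and dark, are dispensed first; compounds are then pinned in at 23 nl, plates briefly spun, and incubated 2 h at ambient temperature. Inhibition of VDR–SRC2-3 peptide binding is read by fluorescence polarization.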
The depositor's hits bear a star; u = inconclusive; x = no result shown; [ ] = dose if it differs, or a comment. Calls follow the shape of the dose curve; as a rule, active = well fitted curve in the direction sought with a large enough effect; inconclusive = small, poorly fitted or top-dose-only effect, or another doubt; inactive = no such curve, though single readings can be large; an effect the other way counts as inactive or inconclusive. Potency is read from the fitted curve at half-maximal effect.

SMILES	G9a inh	BAZ2B inh	HP1b binding inh	JMJD2A Tudor inh	PLK1 PBD inh	VDR inh
CCOc1c(Br)cc(C2NC(=O)CCC2[N+](=O)[O-])cc1OC (stereo not given)	22.1%	-2.4%	43.3%	2.3%	-2.0%	-12.5%
O=C1CCCN1CCC1CCN(C2CC(=O)N(c3ccc(F)cc3)C2=O)CC1 (stereo not given)	14.1µM*	2.3%	43.8%	-14.7%	-9.0%	4.9%
Cc1ccc(N2CC(C(=O)OCc3nnc(-c4ccccc4)o3)CC2=O)cc1 (stereo not given)	-37.6%	5.0%	22.6%	-11.0%	-1.6%	3.3%
COc1cccc(C2Nc3ccccc3NC3=C2C(=O)CC(C)(C)C3)c1 (stereo not given)	20.4%	5.5%	30.3%	-4.2%	3.8%	-2.8%
COc1ccc2nc(N(Cc3ccccc3)C(=O)CCNC(C)=O)sc2c1	31.6µM*	-34.3%	21.3%	-9.7%	2.6%	-0.8%
Cc1ccc(C)c(S(=O)(=O)Nc2ccc(C(=O)N3CCCCC3)cc2)c1	x	-2.0%	6.0%	-10.3%	-6.0%	7.6%
Cc1ccc(CN2C(=O)C(C)Nc3ncnc(N4CCN(c5ccccn5)CC4)c32)cc1 (stereo not given)	-3.5%[2.33 µM]	u	9.5%	79.4µM*	5.1%	-9.9%
COc1ccc2[nH]c(C(=O)O)c(NS(=O)(=O)c3ccc(OC)c(OC)c3)c2c1	u	u	-1.9%	u	u	-1.9%
CC(=O)Oc1c(C(=O)c2nnc(C)o2)c(=O)n(C)c2ccccc12	-13.7%[59 µM]	5.6%	41.3%	-2.1%	-21.9%	-15.5%
CNc1oc(Cc2cccc3ccccc23)nc1C#N	u	u	1.4%	-29.5%	-3.9%	23.0%
C=CCN1C(=O)C(CC(=O)O)SC1=Nc1cccc([N+](=O)[O-])c1 (stereo not given)	-13.0%	-14.1%	39.4%	-19.8%	-15.7%	-5.6%
COc1cc(O)oc1C=Nc1ccc(Oc2ccccc2)cc1	44.7µM*	u	1.2%	u	2.4%	4.1%
OCCN1CCN(c2cc(-c3ccccc3)c3ccccc3n2)CC1	u	39.8µM*	u	0.794µM*	-6.1%	-16.6%
COc1cccc(-c2nnc3n2N=C(C(C)(C)C)CS3)c1	-4.6%[12.7 µM]	-8.5%	25.2%	-4.0%	-5.7%	0.2%
CC1CCCC(N2CCN(C(=O)c3ccc([N+](=O)[O-])cc3)CC2)C1 (stereo not given)	22.4µM*	56.2µM*	u	22.4µM*	-9.6%	9.9%
Cc1ccc(N2CCN(S(=O)(=O)c3nnc(NC(=O)c4cccc(F)c4)s3)CC2)cc1	-18.9%[59 µM]	-34.2%	34.6%	-12.2%	x	8.7%
COc1ccc(CN(CC2CCCO2)S(=O)(=O)c2ccc(C(=O)O)cc2)cc1OC (stereo not given)	56.2µM*	-6.1%	45.1%	-7.5%	2.2%	17.6%
COc1ccc(C(=O)OCC(=O)NC2CCCCCC2)cc1OC	10.0%[59 µM]	13.2%	46.3%	1.3%	-16.7%	6.0%
CCOC(=O)C1CCN(C(=O)c2cc3ccc4ccc(C)[nH]c4c3n2)CC1	14.1µM*	2.6%[57.1 µM]	-1.9%	-20.1%	x	2.3%
O=C1C2C3C=CC(C3=C(c3ccccc3)c3ccccc3)C2C(=O)N1Cc1ccccc1 (stereo not given)	39.8µM*	-8.3%	24.7%	-17.9%	67µM*	-5.2%
